An excerpt weighted towards active compounds, which were near 15% of everything screened.
SARS PLpro yeast: qHTS of Yeast-based Assay for SARS-CoV PLP | actives 0.19% (n = 330,000) | S. cerevisiae expressing SARS-CoV PLpro, growth rescue | Potency, µM (series often up to 32.9 µM), actives largely listed as activators; calls by dose curve; note: nearly all actives have a fitted effect of over 55% in size
Pf growth 48h: Primary qHTS for delayed death inhibitors of the malarial parasite plastid, 48 hour incubation | P. falciparum luciferase growth in erythrocytes, 48 h | Potency, µM (top dose mostly 28.7 µM), most hits filed as inhibitors | actives 5.9% (n = 310,000) | AID 504832, 2011
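Erythrocytes infected with P. falciparum carrying an integrated firefly luciferase reporter (2% hematocrit, 0.1% parasitemia final) were exposed to compounds in RPMI 1640 with 0.5% Albumax at 37 C, 5% CO2. Growth inhibition was scored as reduced luminescence.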
HCMV antiviral: qHTS Assay for inhibitors of the human cytomegalovirus (HCMV); activity change, negative = inhibition, % at 57.5 µM; HFF cells, HCMV-luciferase reporter, 72 h; hits give low values; actives 4.5% (n = 410,000); in the data active = activity change below about -60%; inconclusive = no clear call, values can overlap the other calls; inactive = above about -39%
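Screen run at 2 compound doses on HFFs infected with reporter HCMV, MOI 1 PFU/cell. Luciferase activity from cell lysates at 72 h post infection gave inhibition relative to buffer-only and Salinomycin wells.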
Sm TGR inh: qHTS Assay for the Inhibitors of Schistosoma Mansoni Peroxiredoxins; Schistosoma mansoni thioredoxin glutathione reductase (TGR), Q962Y6; purified TGR, DTNB reduction, TNB absorbance 405 nm; Potency, µM (titrated, usually from 114 µM), usual class: inhibitors; actives 3% (n = 360,000); AID 485364, 2010; note: nearly all actives have a fitted effect of over 60% in size
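TGR 20 nM + NADPH 100 uM (dispensed conc.), cpd preinc 15 min RT; start with NADPH (500 uM addition) then DTNB (15 mM addition). Kinetic TNB absorbance, 405 nm filter. Four-parameter Hill fit across titration.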
Pf growth 96h: Primary qHTS for delayed death inhibitors of the malarial parasite plastid, 96 hour incubation | actives 6.9% (n = 320,000) | Potency, µM (top dose mostly 28.7 µM), usual class: inhibitors | P. falciparum luciferase reporter growth, 96 h
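P. falciparum expressing integrated firefly luciferase, in erythrocytes at 2% hematocrit, 0.05% parasitemia, incubated with compounds 96 h at 37 C, 5% CO2. Growth inhibition read as loss of luminescence; two-generation exposure targets delayed-death apicoplast inhibitors.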
HCV inh: qHTS Assay for Inhibitors of Hepatitis C Virus (HCV); Potency, µM (series often up to 41.8 µM), most hits filed as inhibitors; actives 3.4% (n = 340,000); Huh7.5.1 HCVcc-Cre infection, luciferase reporter, 44 h; AID 651820, 2012
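Seed cells (1,000/well) for 4 h; treat with compound and infect with HCVcc-Cre, moi about 0.5. Incubate 44 h, then detect luciferase activity.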
Numbers stand for hits; . = inactive; ? = inconclusive; / = not tested or not shown; ! = a repeat was not active; [ ] = remark or other dose. Unless noted, calls come from the whole dose curve; as a rule, active = well fitted curve in the direction sought with a large enough effect; inconclusive = small, poorly fitted or top-dose-only effect, or another doubt; inactive = no such curve, though single readings can be large; an effect the other way counts as inactive or inconclusive.

SMILES | SARS PLpro yeast | Pf growth 48h | HCMV antiviral | Sm TGR inh | Pf growth 96h | HCV inh
CC1=NN(c2ccccc2)C(=O)C1=Cc1ccccc1 | / | / | . | / | / | /
Cc1cc(C)c(C)c(S(=O)(=O)N2CCN(CC(=O)c3c(N)n(Cc4ccccc4)c(=O)n(C)c3=O)CC2)c1C | . | 5.86µM | . | . | ? | ?
C/C(=N/NS(=O)(=O)c1cc(C)ccc1C)c1ccc2c(c1)OCO2 | . | . | . | . | 12µM | .
CCS(=O)(=O)c1ncc(N(Cc2cccc(F)c2)Cc2ccco2)c(C(=O)Nc2ccccc2Cl)n1 | / | / | . | . | / | /
O=C(Cc1cc(=O)[nH][nH]1)N/N=C/c1ccccc1Cl | . | . | . | . | . | .
CCOc1ccc(C2c3c(oc4ccc(C)cc4c3=O)C(=O)N2CCCN2CCOCC2)cc1 (stereo not given) | / | / | . | . | / | /
O=C(N/N=C/c1ccc2cccc(OCc3ccccc3)c2n1)c1ccc(Br)cc1 | . | . | . | . | . | ?
O=C(N/N=C/c1sc(N2CCOCC2)nc1-c1ccccc1)c1ccccc1Cl | . | 10.4µM | . | . | ? | 8.91µM
COc1cc(Cl)c(C)cc1NC(=O)CNC(=O)Cn1ccc2ccccc2c1=O | / | / | . | . | / | /
CCC1CCCCN1Cc1nc2c(c(=O)n(C)c(=O)n2C)n1Cc1ccccc1 (stereo not given) | . | ? | . | . | 7.38µM | .
COc1cccc(NC(=O)c2sc3nc(C)c(C(=O)Nc4ccc(C)cc4C)c(-c4ccco4)c3c2N)c1 | / | / | . | . | / | /
COc1ccc([C@]23Cc4ccccc4C(O2)c2c(cc(C)n(Cc4ccccc4)c2=O)O3)cc1 | .[6.58 µM] | ? | / | ? | ? | /
O=C(NCc1ccccc1)C(=O)Nc1c2c(nn1-c1ccccc1)CSC2 | / | / | . | . | / | /
CCCn1c(O)c(/C=C2\C=NN=C2c2ccccc2)sc1=S | . | . | . | . | ? | 10µM
Cc1cc(-c2nn(-c3ccccc3F)cc2CN2CCCC(C(N)=O)C2)c(C)s1 (stereo not given) | . | ? | . | . | ? | .
O=C(Cc1cc(=O)[nH][nH]1)N/N=C/C(Cl)=C/c1ccccc1 | . | 1.17µM! | . | . | . | .
O=C(CCOc1ccccc1)Nc1ccnn1C1CCN(C(=O)CCC(F)(F)F)CC1 | . | ? | . | . | 12µM | .
CN1C[C@H](CO)C[C@@H]2c3cccc4[nH]cc(c34)C[C@H]21 | . | . | . | . | . | .
CC(=O)N1CCc2cc(NC(=O)C3(C)CCN3Cc3ccccc3Cl)ccc21 (stereo not given) | / | / | -78 | / | / | /
CCCOc1cccc(C(=O)Nc2ccc(-c3nc4ccccc4s3)c(Cl)c2)c1 | / | / | ? | . | / | /
CC1=C(C(=O)OC2CCCCC2)C(c2ccc(F)cc2)NC(=O)N1 (stereo not given) | . | . | . | . | 9.28µM | .
O=C(CNC(=O)c1ccc(F)cc1)NCc1ccc(S(=O)(=O)N2CCOCC2)cc1 | . | ? | . | 89µM | . | .
CCCCc1nc(SCC(=O)N2CCOCC2)c2c(=O)n(C)c(=O)n(C)c2n1 | . | . | . | . | . | .
COC(=O)c1c(NC(=O)c2cccc(S(=O)(=O)N3CCN(C)CC3)c2)sc(C)c1C | . | ? | . | . | 11.7µM | ?
CC(=O)c1oc2ccccc2c1NC(=O)CCCN1C(=O)c2ccccc2C1=O | . | / | . | . | . | .
SMILES | SARS PLpro yeast | Pf growth 48h | HCMV antiviral | Sm TGR inh | Pf growth 96h | HCV inh
CC(=O)Nc1ccc(S(=O)(=O)NCC(=O)OCC(=O)N2CC(C)OC(C)C2)cc1 (stereo not given) | . | / | ? | / | / | .
O=C(NC(=S)Nc1ccc(S(=O)(=O)Nc2nccs2)cc1)c1ccccc1 | . | . | . | 35.5µM | 13.1µM | .
Cn1c(=O)c2c(nc(CN3CCN(C(=O)c4ccco4)CC3)n2Cc2ccccc2F)n(C)c1=O | . | / | . | ? | 1.47µM | .
CC1CCC2(CC1)NC(=O)N(CC(=O)N1CCN(c3ccccc3)CC1)C2=O (stereo not given) | . | . | . | . | ? | .
Cc1ccc(C(=O)Nc2ccc(S(=O)(=O)N3CCOCC3)cc2)cc1 | . | ? | . | / | ? | .
Fc1cc(F)c(NC(=S)N2CCOCC2)c(F)c1 | . | . | . | . | . | .
COC(=O)CCCC(=O)N1CCC(n2nccc2NC(=O)CCOc2ccccc2)CC1 | . | . | . | . | ? | .
CCOC(=O)C1=C(Cn2cnc3ccccc32)NC(=O)NC1c1ccc(Cl)cc1 (stereo not given) | ? | / | . | . | 5.86µM | .
O=C(CCC(=O)Nc1ccc(Br)cc1)N/N=C/c1ccc(F)cc1 | . | . | . | . | . | .
CC(=O)c1cccc(NC(=O)Cn2c(-c3cncs3)nc3ccccc32)c1 | / | / | . | . | / | /
COc1ccc(CCC(=O)NCC(=O)OCc2ccccc2)cc1 | . | . | . | . | . | .
CN(C)CCOC1c2ccccc2CSc2ccccc21 (stereo not given) | / | / | . | / | / | .
CN(C(=O)CN1C(=O)C2C3CC(C(Br)C3Br)C2C1=O)C1CCCCC1 (stereo not given) | . | 5.86µM | . | . | . | .
Cc1ccc(S(=O)(=O)CCC(=O)Nc2ccccc2N2CCCC2)cc1 | . | . | . | . | . | .
CCN(C(=O)CN1c2ccccc2CC1C)c1c(N)n(Cc2ccccc2)c(=O)[nH]c1=O (stereo not given) | . | . | -64.0 | . | . | .
O=C(OCCN1CCCCC1)c1cccc(F)c1 | . | . | . | . | 5.9µM | .
CC1(O)CCN2C(=O)CCc3cccc1c32 (stereo not given) | . | . | -61.2 | . | ? | .
O=C(COC(=O)C1CC1)Nc1ncc(Cl)cc1Cl | . | . | . | . | . | .
COc1c(O[C@@H]2O[C@H](CO)[C@@H](O)[C@H](O)[C@H]2O)cc2c(c1OC)-c1ccc(SC)c(=O)cc1C(NC(C)=O)CC2 (stereo not given in full) | / | ? | . | . | . | .
CCCCc1nnc(SCC(=O)Nc2nccs2)n1C | . | . | . | . | 10µM | .
COc1ccc(Cc2c3cc(OC)c(OC)cc3cc[n+]2C)cc1OC | . | ? | / | 13µM | 8.3µM | .

Screens deposited in PubChem BioAssay by National Center for Advancing Translational Sciences (NCATS).
